KB-3-1 tox: KB-3-1 parental cell cytotoxicity | KB-3-1 viability, CellTiter-Glo ATP luminescence, 72 h | Potency, µM (top dose mostly 46.1 µM), hits mostly cytotoxic | 400,000 compounds, 1.4% hits | AID 1347075; note: nearly all actives have a fitted effect of over 60% in size
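Multi-concentration cytotoxicity screen in KB-3-1 cells grown in DMEM lacking phenol red with 10% FBS. After 72 h at 37 °C with compound, ATP-dependent luminescence was recorded.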
HT1080 IDH1KD tx: HT-1080 IDH1 knockdown cell toxicity (counter line); HT-1080 IDH1 knockdown viability, ATP luminescence, 48 h; Potency, µM (doses to about 46.1 µM), inactives show at the top dose activity, negative = toxicity, actives largely listed as cytotoxic; 360,000 compounds, 2% hits; AID 686971;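 note: 0% = DMSO wells and -100% = cell-free medium wells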
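% activity derives from luminescence (CellTiter-Glo), normalised to DMSO and no-cell wells. HT-1080-IDH1KD cells, 750/well, had 48 h compound exposure at 37 °C.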
KB-V1 MDR tox: kills drug-selected multidrug resistant KB-V1 cells. KB-V1 MDR cells viability, CellTiter-Glo, 72 h. Potency, µM (top dose mostly 46.1 µM), usual class: cytotoxic. 400,000 compounds, 3.4% hits; note: nearly all actives have a fitted effect of over 60% in size
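Readout: CellTiter-Glo luminescence, 10 min after addition. Cells: KB-V1 MDR subline, 72 h at 37 degrees C with compound. Analysis: corrected, normalized data fitted to concentration-effect curves.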
HT1080NT lethal: kills 2HG-producing HT-1080-NT fibrosarcoma cells; HT-1080-NT fibrosarcoma viability, CellTiter-Glo ATP luminescence, 48 h; Potency, µM (titrated, usually from 46.1 µM), inactives show top-dose activity, negative = less viability, most hits filed as cytotoxic; 360,000 compounds, 1.6% hits;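 note: NT is the 2HG producing partner of a matched IDH1 knockdown line; 0% = DMSO-treated cells and -100% = media-only wells without cells; nearly all actives have a fitted effect of over 55% in size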
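Luminescent CellTiter-Glo readout after 48 hours of compound exposure at 37 degrees C defined viability of HT-1080-NT cells. Activity was normalized to DMSO wells and cell-free media wells; concentration-response curves were fitted and assigned curve classes.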
DT40 TDP1 no CPT: qHTS for Inhibitors of human tyrosyl-DNA phosphodiesterase 1 (TDP1): qHTS in cells in absence of CPT; DT40 Tdp1-/- hTDP1 cells, no CPT, ATP luminescence, 48 h; Potency, µM (highest dose often 46.2 µM), without a hit: top-dose activity change, negative = growth inhibition, actives largely listed as inhibitors; 420,000 compounds, 15% hits; note: nearly all actives have a fitted effect of over 55% in size
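Growth of hTDP1-complemented DT40 Tdp1-knockout cells is measured by ATP luminescence after at least 48 hr compound exposure at 37 °C, with DMSO substituting for the 20 nM CPT used in the parallel screen.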
DT40 TDP1 CPT: growth inhibition of DT40 Tdp1-/-;hTDP1 cells with camptothecin (screen for TDP1 inhibitors); 420,000 compounds, 12% hits; chicken DT40 Tdp1-/-;hTDP1 cells + 20 nM CPT, ATP luminescence, 48 h; Potency, µM (titrated, usually from 46.2 µM), for the others: top-dose activity change, negative = growth inhibition, hits mostly inhibitors; note: nearly all actives have a fitted effect of over 55% in size
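Chicken DT40 Tdp1-/- cells stably complemented with human TDP1 were seeded at 400 cells/well in medium containing 20 nM camptothecin, exposed to pin-transferred compounds, and grown at 37 °C for at least 48 hr. Viability was read as ATP luminescence.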
Numbers without * were called inactive; i = inactive; ? = inconclusive; · = no result shown; [ ] = remark or other dose. Most compounds without a hit are left out; they make up all but 19% or so of the library. Calls come from the whole dose curve; as a rule, active = well fitted curve in the direction sought with a large enough effect; inconclusive = small, poorly fitted or top-dose-only effect, or another doubt; inactive = no such curve, though single readings can be large; an effect the other way counts as inactive or inconclusive. Unless noted, % is set by controls: 0 for no effect and ±100 for the full control effect; potency is the fitted concentration of half-maximal effect.

SMILES | KB-3-1 tox | HT1080 IDH1KD tx | KB-V1 MDR tox | HT1080NT lethal | DT40 TDP1 no CPT | DT40 TDP1 CPT
Cc1cc2nc(-c3ccc(Cl)cc3)c(Cc3cccc(Cl)c3)n2c(C)c1Br | i | -9.9% | i | -11.2% | -24.9% | -19.7%
CCCCCCCCCCOC(=O)NC1CCS(=O)(=O)C1 (configuration not stated) | i | -28.4% | ? | -25.5% | 20.6µM* | ?
Cc1ccc(Cc2c(-c3ccccc3)nc3c(Cl)cc(C(F)(F)F)cn23)cc1 | i | -3.0% | i | -9.1% | -3.0% | -4.3%
CC(=O)Nc1ccc(NC(=O)C(NS(=O)(=O)c2cccc3nsnc23)C(C)C)cc1 (configuration not stated) | i | 12.5% | ? | 0.1% | 23.1% | 11.7%
CC(=O)Nc1ccc(C(=O)N2CCCCC2c2cc(C(=O)Nc3cccc4c3CCCC4)no2)cc1 (configuration not stated) | ? | 5.8µM* | ? | 16.4µM* | ? | ?
Cn1c(=O)c2c(=O)cc(NNC(=O)CC#N)[nH]c2n(C)c1=O | i | 0.8% | i | 0.3% | ? | ?
O=C(Cc1ccc(F)cc1)N1CCC(CC2CC(c3ccc(Cl)cc3)=NO2)(C(=O)NCC2CCCCC2)CC1 (configuration not stated) | ? | -24.3% | i | -0.6% | ? | ?
CC(C)c1cnc2c(c1SCC(=O)Nc1cccc(F)c1)c(=O)n(C)c(=O)n2C | · | · | · | · | 14.6µM* | ?
COc1cc(C(=O)NC(=S)Nc2nccs2)cc(OC)c1OC | i | 5.2% | i | 5.2% | 20.6µM* | ?
Cc1ccc(CN2CCC(n3nccc3NC(=O)c3ccccc3C)CC2)o1 | i | -2.1% | i | -1.5% | 2.9% | -3.3%
C[C@@H]1CN([C@@H](C)CO)C(=O)c2cc(NS(=O)(=O)c3cccs3)ccc2O[C@H]1CN(C)Cc1ccc(C(F)(F)F)cc1 | ? | -6.0% | i | -10.5% | 25.9µM* | ?
O=C(Cc1ccccc1Cl)Nc1cccc(S(=O)(=O)N2CCCCCC2)c1 | i | -0.3% | i | -16.6% | -5.7% | -6.9%
CC(C)c1nc2ccc(C(=O)NCCCN3CCN(c4ccccc4F)CC3)cc2o1 | i | · | i | · | ? | ?
O=S(=O)(c1ccc(SCc2cccc(Cl)c2)nc1)N1CCCC1 | i | 3.8% | i | -0.2% | -19.2% | -22.2%
Cc1cc(C)c(C)c(S(=O)(=O)N2CCNC(=O)C2)c1C | i | -3.5% | i | 11.0% | 1.9% | 8.9%
CN1/C(=C\C(=O)COC(=O)CN2C(=O)C3CC=CCC3C2=O)C(C)(C)c2ccccc21 (configuration not stated) | i | -21.1% | i | -16.5% | 18.4µM* | ?
O=C(Nc1ccccc1)C1=C(O)CC(c2ccoc2)CC1=Nc1ccccc1 (configuration not stated) | i | 2.0%[9.24 µM] | i | -12.7% | ? | ?
Cc1ccc(NC(=S)N2CCC(c3ccccc3)C2)c(Cl)c1 (configuration not stated) | i | -5.0% | i | -4.4% | ? | ?
O=C(Nc1ccc(SC(F)F)cc1)c1cc(-c2ccncc2)nc2ccccc12 | ? | ? | i | -25.3% | 20.6µM* | ?
CCC(c1nnnn1-c1ccc2c(c1)OCCO2)N1CCN(c2cccc(C)c2C)CC1 (configuration not stated) | ? | ? | i | ? | 18.4µM* | ?
CC(C)=CC(=O)N1CCC(Oc2cccc(C(=O)NCc3ccccn3)c2)CC1 | i | 1.1% | ? | 2.3% | ? | -20.9%
CCCCCN(C(=O)CCC(=O)OCCOc1ccccc1Cl)c1c(N)n(CCCC)c(=O)[nH]c1=O | i | -2.1% | i | -12.6% | ? | ?
CCCCN(C(=O)c1cc2ccccc2o1)c1c(N)n(CCCC)c(=O)[nH]c1=O | i | 2.2% | i | -6.5% | -7.3% | -16.8%
Cc1c(Cl)cccc1NC(=O)CSc1ncnc2c1cnn2CCO | i | -8.0% | i | -5.3% | -0.7% | 5.3%
COc1ccc(-c2cc(C(F)(F)F)n3nc(C(=O)N4CCCCC4)cc3n2)cc1 | i | -0.6% | ? | -2.7% | 23.1µM* | 16.4µM*
SMILES | KB-3-1 tox | HT1080 IDH1KD tx | KB-V1 MDR tox | HT1080NT lethal | DT40 TDP1 no CPT | DT40 TDP1 CPT
CCCCn1c(=N)c(C(=O)NC2CCCCC2)cc2c(=O)n3cccc(C)c3nc21 | i | · | i | · | -0.2% | 6.3%
Cc1onc(-c2ccccc2Cl)c1-c1nc(-c2ccccn2)no1 | i | -12.1% | i | -2.3% | 16.4µM* | ?
CC(=O)c1c(N2CCCCC2)nc(=S)n(Cc2ccccc2)c1C | ? | -24.0% | i | 1.5% | ? | 25.9µM*
COc1cccc(N/C(SC)=C(/C#N)C(N)=O)c1 | ? | ? | ? | ? | -17.2% | ?
CCc1ccc(NS(=O)(=O)c2ccc3[nH]c(=O)[nH]c3c2)cc1 | i | 26.5% | ? | 9.5% | -8.4% | 5.1%
Cc1ccc(C)c(N(C(=O)CCC(=O)Nc2cc(C)on2)C(C(=O)NC2CCCC2)c2ccco2)c1 (configuration not stated) | i | 20.6% | i | 20.6% | 23.1µM* | 16.4µM*
Cc1ccccc1Nc1c(-c2ccc(O)cc2)nc2c(C)cccn12 | i | · | i | · | ? | 16.4µM*
CC1CN(CCN2CC(C)N(C=O)CC2C)C(C)CN1C=O (configuration not stated) | i | -0.9% | i | -0.6% | 10.1% | 32.6%
CCOC(=O)c1c(NC(=O)COC(=O)CCCOc2ccc(OC)cc2)sc(C(=O)N(C)C)c1C | i | -4.7% | i | -2.3% | ? | -0.7%
CCOC(=O)N1CCN(C(=O)COc2cccc3c2CCN(Cc2ccccc2F)C3=O)CC1 | i | -21.4% | i | -13.0% | 14.6µM* | 20.6µM*
COc1cccc(/C=N/NC(=O)C[n+]2ccccc2)c1O | i | -1.0% | i | 0.8% | -9.5% | -2.6%
